Assay results as given in PubChem BioAssay (EPA / NIEHS).
Where “and” joins values, the source holds several entries; their conditions need not be identical. Equal values may be shown once. Results filed as inconclusive are left out. The source holds several records for some structures; these can differ, active in one and inactive in another. Calls of active or inactive are those of the source. Rule for the calls, unless noted: active = hit-call score of the fitted dose curve at least 0.9, where 1 is the maximum; inactive = score below 0.9.

Legend:
[1] = read-out: Monocyte Chemoattractant Protein-1 (MCP1), CCL2 (gene 6347); assay: BSK_LPS_MCP1: BioMAP Diversity Plus: LPS Assay for Monocyte Chemoattractant Protein-1 (MCP1) Biomarker Activity (AID 2283081); settings: primary human HUVEC with PBMC; actives raise or lower the signal;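 for AC50: co-culture stimulated with LPS; secreted MCP-1 protein quantified by ELISA in culture supernatant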
In short: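 Secreted MCP-1 read by ELISA at 24 h post-dosing in an LPS-activated co-culture of endothelial cells with peripheral blood mononuclear cells. Fits run in both directions, DMSO as baseline; parallel SRB staining tracks overt cytotoxicity.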

[2] = read-out: Macrophage colony-stimulating factor (MCSF), CSF1 (gene 1435); assay: BSK_LPS_MCSF: BioMAP Diversity Plus: LPS Assay for Macrophage colony-stimulating factor (MCSF) Biomarker Activity (AID 2283083); settings: primary human HUVEC with PBMC; actives raise or lower the signal
In short: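 Bidirectional fitting against DMSO was applied to M-CSF levels read by ELISA at 24 h post-dose. The system pairs human umbilical vein endothelium with peripheral blood mononuclear cells; parallel SRB staining tracked cytotoxicity.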

[3] = read-out: Tissue Factor, F3 (gene 2152); assay: BSK_LPS_TissueFactor: BioMAP Diversity Plus: LPS Assay for Tissue Factor Biomarker Activity (AID 2283084); settings: primary human HUVEC with PBMC; actives raise or lower the signal
In short: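 Compound was added to an endothelial cell/PBMC co-culture, and after 24 h tissue factor (CD142) was read by ELISA. Gain or loss of signal was fitted against a DMSO baseline, and parallel SRB staining (560 nm) tracked overt cytotoxicity.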

[4] = read-out: Tumor necrosis factor (Homo sapiens) (UniProt P01375); assay: BSK_LPS_TNFa: BioMAP Diversity Plus: LPS Assay for Tumour Necrosis Factor alpha (TNFa) Biomarker Activity (AID 2283085); settings: primary human HUVEC with PBMC; actives raise or lower the signal;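 for AC50: TNFa protein level quantified by ELISA in the co-culture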
In short: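 ELISA-based TNFa endpoint in a human endothelial–PBMC co-culture sampled 24 h post-exposure. Curves were fitted in both directions using DMSO as baseline of activity.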

[5] = read-out: Vascular cell adhesion molecule 1 (VCAM1), VCAM1 (gene 7412); assay: BSK_LPS_VCAM1: BioMAP Diversity Plus: LPS Assay for Vascular cell adhesion molecule 1 (VCAM1) Biomarker Activity (AID 2283086); settings: primary human HUVEC with PBMC; actives raise or lower the signal
In short: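 Measured by ELISA: VCAM-1 in LPS-activated HUVEC/PBMC co-cultures 24 h after treatment. Values reflect bidirectional fitting with DMSO as baseline.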

CD38, CD38 (gene 952) = assay: BSK_SAg_CD38: BioMAP Diversity Plus: SAg Assay for CD38 Biomarker Activity (AID 2283087); settings: primary human HUVEC with PBMC; actives raise or lower the signal
In short: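 Measures CD38 on a human endothelial/PBMC co-culture driven by SEB and TSST-1, 24 h after compound exposure, using ELISA with fluorescence detection; DMSO defines baseline for bidirectional curve fitting.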

CD40, CD40 (gene 958) = assay: BSK_SAg_CD40: BioMAP Diversity Plus: SAg Assay for CD40 Biomarker Activity (AID 2283088); settings: primary human HUVEC with PBMC; actives raise or lower the signal
In short: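 CD40 is measured by fluorescence ELISA in an endothelial/PBMC primary human co-culture at 24 h post-dose. Fitting is bidirectional, DMSO baseline. Parallel SRB staining (560 nm) flags cytotoxicity.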

[6] = read-out: Monocyte Chemoattractant Protein-1 (MCP1), CCL2 (gene 6347); assay: BSK_SAg_MCP1: BioMAP Diversity Plus: SAg Assay for Monocyte Chemoattractant Protein-1 (MCP1) Biomarker Activity (AID 2283090); settings: primary human HUVEC with PBMC; actives raise or lower the signal
In short: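 Values derive from bidirectional fitting of ELISA-measured MCP1 against DMSO controls. Readings were taken 24 h after dosing human vascular endothelial cells co-cultured with peripheral blood mononuclear cells under superantigen stimulation.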

[7] = read-out: E-selectin (Homo sapiens) (UniProt P16581); assay: BSK_SAg_Eselectin: BioMAP Diversity Plus: SAg Assay for Eselectin Biomarker Activity (AID 2283091); settings: primary human HUVEC with PBMC; actives raise or lower the signal
In short: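 Cell-surface E-selectin is read by ELISA at 24 h in the SAg co-culture of HUVEC and PBMC. Curves are fitted in both directions relative to DMSO. Parallel SRB total-protein staining tracks overt toxicity.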

[8] = read-out: Monokine induced gamma interferon (MIG), CXCL9 (gene 4283); assay: BSK_SAg_MIG: BioMAP Diversity Plus: SAg Assay for Monokine induced gamma interferon (MIG) Biomarker Activity (AID 2283092); settings: primary human HUVEC with PBMC; actives raise or lower the signal
In short: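 Values reflect bidirectional fitting of ELISA-measured MIG against DMSO vehicle, taken 24 h after dosing of a co-culture of human umbilical vein endothelial cells and peripheral blood mononuclear cells.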

[9] = BSK_SAg_PBMCCytotoxicity: PBMC Cytotoxicity Assessment in the BioMAP Diversity Plus: SAg Assay (AID 2283093); settings: primary human HUVEC with PBMC;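 note: fitted both ways against DMSO so a hit may be loss or gain of signal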;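 for AC50: PBMC superantigen activated with SEB plus TSST-1 one hour after compound addition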
In short: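 PBMC viability by Alamar Blue reduction, fluorescence read at 546/580 nm after 6 h dye exposure. Cells were dosed 1 h before SEB plus TSST-1 activation (20 ng/mL final each), then held 90 h; endothelial/PBMC human co-culture.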

[10] = read-out: Interleukin-8 (IL8), CXCL8 (gene 3576); assay: BSK_SAg_IL8: BioMAP Diversity Plus: SAg Assay for Interleukin-8 (IL8) Biomarker Activity (AID 2283094); settings: primary human HUVEC with PBMC; actives raise or lower the signal
In short: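 Primary human endothelial cells with PBMC, exposed 24 h; IL-8 determined by ELISA, analysed bidirectionally relative to DMSO.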

[11] = BSK_SAg_Proliferation: Cell Proliferation Assessment in the BioMAP Diversity Plus: SAg Assay (AID 2283095); settings: primary human HUVEC with PBMC;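 note: relative cell number as total protein by SRB absorbance in sub-confluent culture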
In short: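 A human primary co-culture of umbilical vein endothelium and blood mononuclear cells receives compound; relative cell number is quantified at 96 h by SRB staining and 560 nm absorbance, with DMSO-referenced bidirectional curve fitting.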

[12] = BSK_SAg_SRB: Viability Assessment in the BioMAP Diversity Plus: SAg Assay (AID 2283096); settings: primary human HUVEC with PBMC;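 note: cells read one day after compound addition; hits may be either gain or loss of signal compared with DMSO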
In short: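 Compounds were added to a human vascular co-culture of umbilical vein endothelium and PBMC. After 24 h, parallel cultures were fixed with 10% TCA, stained with 0.1% sulforhodamine B and read at 560 nm. Gain or loss of signal was fitted relative to DMSO.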

CD69, CD69 (gene 969) = assay: BSK_SAg_CD69: BioMAP Diversity Plus: SAg Assay for CD69 Biomarker Activity (AID 2283089); settings: primary human HUVEC with PBMC; actives raise or lower the signal;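 for AC50: cell surface CD69 protein quantified by ELISA with fluorescence detection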
In short: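 Values derive from bidirectional fitting relative to DMSO vehicle. Cells: umbilical vein endothelium plus peripheral blood mononuclear cells, treated 24 h before fluorescent ELISA for CD69.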

[13] = BSK_LPS_PGE2: BioMAP Diversity Plus: LPS Assay for Prostaglandin E2 (PGE2) Biomarker Activity (AID 2283082); settings: primary human HUVEC with PBMC; actives raise or lower the signal;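 for AC50: secreted prostaglandin E2 measured by ELISA in LPS-stimulated co-culture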
In short: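 Primary human endothelial cells and blood mononuclear cells, co-cultured with LPS, receive test chemical; PGE2 ELISA follows at 24 h, with SRB-stained parallel cultures flagging cytotoxicity.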

[14] = target: human CYP2C9, CYP2C9 (gene 1559) (UniProt P11712); assay: NVS_ADME_hCYP2C9: NovaScreen (NVS) CYP450-related Enzyme Activity (ADME) Assay for human CYP2C9 (AID 2283108; active = hit-call score of the fitted dose curve at least 0.9, where 1 is the maximum)
Sequence of human CYP2C9, CYP2C9 (gene 1559) (P11712 whole entry, looked up): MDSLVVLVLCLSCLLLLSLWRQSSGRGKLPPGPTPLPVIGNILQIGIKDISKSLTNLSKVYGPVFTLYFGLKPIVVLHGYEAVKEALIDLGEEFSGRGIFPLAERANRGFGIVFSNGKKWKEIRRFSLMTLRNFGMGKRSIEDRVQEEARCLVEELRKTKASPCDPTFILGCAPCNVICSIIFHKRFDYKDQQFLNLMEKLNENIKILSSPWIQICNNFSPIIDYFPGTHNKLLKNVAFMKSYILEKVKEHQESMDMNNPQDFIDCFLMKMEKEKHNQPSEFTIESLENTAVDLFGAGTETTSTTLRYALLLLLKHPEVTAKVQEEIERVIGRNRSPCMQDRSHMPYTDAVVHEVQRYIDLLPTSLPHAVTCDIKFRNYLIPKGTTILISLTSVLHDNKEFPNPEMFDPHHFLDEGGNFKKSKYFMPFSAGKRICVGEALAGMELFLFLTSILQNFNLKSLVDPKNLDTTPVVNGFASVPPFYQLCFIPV
In short: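 Recombinant human CYP2C9 expressed in SF9 cells, fluorogenic substrate, fluorescence read 0.75 h after dosing. Chemicals first run in duplicate at 10 uM, with actives followed in concentration series; loss of signal versus acetonitrile baseline.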

[15] = target: Cytochrome P450 3A4 (Homo sapiens) (UniProt P08684); assay: NVS_ADME_hCYP3A4: NovaScreen (NVS) CYP450-related Enzyme Activity (ADME) Assay for human CYP3A4 (AID 2283110; active = hit-call score of the fitted dose curve at least 0.9, where 1 is the maximum)
Sequence of Cytochrome P450 3A4 (Homo sapiens) (P08684 whole entry, looked up): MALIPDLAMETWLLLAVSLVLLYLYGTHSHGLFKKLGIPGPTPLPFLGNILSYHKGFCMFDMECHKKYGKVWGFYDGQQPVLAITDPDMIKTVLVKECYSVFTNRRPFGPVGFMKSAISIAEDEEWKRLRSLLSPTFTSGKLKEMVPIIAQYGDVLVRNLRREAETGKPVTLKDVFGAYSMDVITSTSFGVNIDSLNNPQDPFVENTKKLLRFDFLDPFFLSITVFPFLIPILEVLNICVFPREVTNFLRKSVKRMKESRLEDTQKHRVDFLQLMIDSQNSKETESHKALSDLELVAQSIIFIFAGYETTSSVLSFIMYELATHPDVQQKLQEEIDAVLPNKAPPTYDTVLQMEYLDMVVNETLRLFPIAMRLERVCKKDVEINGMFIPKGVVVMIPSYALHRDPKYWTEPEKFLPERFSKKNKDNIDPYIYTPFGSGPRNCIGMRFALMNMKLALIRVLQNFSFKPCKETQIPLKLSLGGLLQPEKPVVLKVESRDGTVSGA
In short: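 Recombinant CYP3A4 from insect cells, fluorescence enzyme read-out, 0.33 h after chemical addition. Acetonitrile = negative control/baseline. Primary HTS: 10 uM in duplicate; actives re-tested in concentration series.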

Measured: AC50

Sequence of Tumor necrosis factor (Homo sapiens) (P01375 whole entry, looked up): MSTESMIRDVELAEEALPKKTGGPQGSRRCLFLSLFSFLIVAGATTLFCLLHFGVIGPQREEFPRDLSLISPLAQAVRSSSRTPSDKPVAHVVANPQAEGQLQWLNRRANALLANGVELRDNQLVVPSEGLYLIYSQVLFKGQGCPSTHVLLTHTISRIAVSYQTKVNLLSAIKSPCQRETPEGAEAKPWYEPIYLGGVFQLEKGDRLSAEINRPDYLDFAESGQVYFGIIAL
Sequence of E-selectin (Homo sapiens) (P16581 whole entry, looked up): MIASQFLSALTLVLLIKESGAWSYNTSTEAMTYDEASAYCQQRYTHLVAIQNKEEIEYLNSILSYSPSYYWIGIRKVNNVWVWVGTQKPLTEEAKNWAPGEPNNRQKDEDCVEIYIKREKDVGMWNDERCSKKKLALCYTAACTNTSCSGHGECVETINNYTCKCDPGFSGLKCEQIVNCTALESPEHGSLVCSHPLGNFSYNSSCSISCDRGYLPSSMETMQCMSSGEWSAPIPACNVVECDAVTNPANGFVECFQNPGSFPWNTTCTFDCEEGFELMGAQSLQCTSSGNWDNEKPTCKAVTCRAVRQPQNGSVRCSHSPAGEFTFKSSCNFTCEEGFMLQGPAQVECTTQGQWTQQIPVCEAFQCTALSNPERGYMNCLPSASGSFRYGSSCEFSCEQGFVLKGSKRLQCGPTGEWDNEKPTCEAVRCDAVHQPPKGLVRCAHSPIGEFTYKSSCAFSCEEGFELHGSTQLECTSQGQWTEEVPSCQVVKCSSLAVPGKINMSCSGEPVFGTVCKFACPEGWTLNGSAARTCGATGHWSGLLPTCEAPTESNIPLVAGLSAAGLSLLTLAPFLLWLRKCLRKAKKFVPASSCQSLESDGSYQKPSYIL

Cc1ccc2n[nH]nc2c1
inactive: [1] | [2] | [3] | [4] | [5] | CD38, CD38 (gene 952) | CD40, CD40 (gene 958) | [6] | [7] | [8] | [9] | [10] | [11] | [12]

CCCCC(CC)COC(=O)/C=C\C(=O)OCC(CC)CCCC (centres undefined)
inactive: [1] | [2] | [3] | [4] | CD38, CD38 (gene 952) | CD40, CD40 (gene 958) | CD69, CD69 (gene 969) | [6] | [7] | [8] | [9] | [10] | [12]
active: [5] 11.9 µM | [11] 20 µM

O=C(O)c1ccc([N+](=O)[O-])cc1
inactive: [1] | [2] | [3] | [4] | [5] | CD38, CD38 (gene 952) | CD40, CD40 (gene 958) | [6] | [7] | [8] | [9] | [10] | [11] | [12]

CC(=O)OCCC(C)CC(C)(C)C (centres undefined)
inactive: [1] | [2] | [3] | [4] | [5] | CD38, CD38 (gene 952) | CD40, CD40 (gene 958) | [6] | [7] | [8] | [9] | [10] | [11] | [12]
active: [11] 1.85 µM

NCCNCCN
inactive: [1] | [2] | [3] | [4] | [5] | CD38, CD38 (gene 952) | CD40, CD40 (gene 958) | [6] | [7] | [8] | [9] | [10] | [11] | [12]

CC1COc2ccccc2N1C(=O)C(Cl)Cl (centres undefined)
inactive: [3] | [6] | [8] | [9] | [10] | [11]
active: [1] 5.75 µM | [2] 8.01 µM | [4] 4.9 µM | [5] 9.65 µM | CD38, CD38 (gene 952) 10.4 µM | CD40, CD40 (gene 958) 7.65 µM | [7] 13.3 µM | [12] 10.3 µM

CCCCC(CC)COCCC#N (centres undefined)
active: [1] 0.016 µM | [10] 80.1 nM
inactive: [2] | [3] | [4] | [5] | CD38, CD38 (gene 952) | CD40, CD40 (gene 958) | [6] | [7] | [8] | [9] | [11] | [12]

C[C@H]1C[C@@H]2[C@H]([C@@H](O)C[C@@]3(C)[C@H]2CC[C@]3(O)C(=O)CO)[C@@]2(C)C=CC(=O)C=C12
active: [3] 6.44 µM | [4] 4.93 µM and 3.97 µM | [7] 3.1 µM and 1.1 µM | [10] 4.3 µM and 1.37 µM | [11] 2.49 µM and 6.67 µM
inactive: [1] | [2] | [3] | [5] | CD38, CD38 (gene 952) | CD40, CD40 (gene 958) | [6] | [8] | [9] | [12]

CC(=O)O[C@]1(C(C)=O)CC[C@H]2[C@@H]3C[C@H](C)C4=CC(=O)CC[C@]4(C)[C@H]3CC[C@@]21C
inactive: [1] | [13] | [2] | [3] | [4] | [5] | CD38, CD38 (gene 952) | CD40, CD40 (gene 958) | [6] | [7] | [8] | [9] | [10] | [11] | [12]
active: [14] 0.119 µM | [15] 0.00997 µM

CC(=O)[C@H]1CC[C@H]2[C@@H]3CC=C4C[C@@H](O)CC[C@]4(C)[C@H]3CC[C@]12C
inactive: [1] | [2] | [4] | [5] | CD38, CD38 (gene 952) | CD40, CD40 (gene 958) | CD69, CD69 (gene 969) | [6] | [7] | [8] | [10] | [11] | [12]
active: [3] 9.59 µM and 11.8 µM | [9] 6.25 µM and 7.57 µM

COC(=O)c1ccc(C)cc1
inactive: [1] | [2] | [3] | [4] | [5] | CD38, CD38 (gene 952) | CD40, CD40 (gene 958) | CD69, CD69 (gene 969) | [6] | [7] | [8] | [9] | [10] | [11] | [12]

O=C1CCCCCCCCCCCCCCO1
active: [13] 3.97 µM | [5] 23.5 µM | CD69, CD69 (gene 969) 20 µM | [9] 11.7 µM | [11] 10.3 µM
inactive: [1] | [2] | [3] | [4] | CD38, CD38 (gene 952) | CD40, CD40 (gene 958) | [6] | [7] | [8] | [10] | [12]

C=CCOC(=O)CCC1CCCCC1
inactive: [1] | [13] | [2] | [3] | [4] | [5] | CD38, CD38 (gene 952) | CD40, CD40 (gene 958) | [6] | [7] | [8] | [9] | [10] | [11] | [12]
active: [3] 1.01 µM

C#C[C@]1(O)CC[C@H]2[C@@H]3CCC4=Cc5oncc5C[C@]4(C)[C@H]3CC[C@@]21C
active: [13] 3.97 µM
inactive: [1] | [2] | [3] | [4] | [5] | CD38, CD38 (gene 952) | CD40, CD40 (gene 958) | [6] | [7] | [8] | [9] | [10] | [11] | [12]

CCn1c2ccccc2c2cc(N)ccc21
active: [1] 1.24 µM | [2] 7.37 µM | CD38, CD38 (gene 952) 4.91 µM | CD40, CD40 (gene 958) 6.33 µM | [6] 1.85 µM | [10] 20.8 nM | [14] 0.405 µM
inactive: [3] | [4] | [5] | [7] | [8] | [9] | [11] | [12]
